Values joined by “and” are separate entries in the source; they are usually repeats but may differ in a detail not shown here. Equal entries are not always repeated. The campaign covered roughly 5,500 compounds. About 2,000 (36%) were called active. Roughly 18% stayed inconclusive and do not appear here. No stated cut-off is given here; in the data, active means normalized growth mostly below about 0.91 (no sharp cut-off); inconclusive means no clear call, values can overlap the other calls; inactive means mostly above about 0.92. This is one part of the list.
Experiment: chemical genetic growth profiling, strain panel (AID 1159580);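 further: tested at 20 µM; growth read once vehicle control cultures reached saturation at 30 °C; 1 = growth at the plate median or of vehicle wells; lower values mean less growth of the strain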
Conditions: S. cerevisiae deletion strains, growth OD

Measured: normalized growth

Nc1cc(-c2ccncc2)c[nH]c1=O
inactive: locus YBR021W, strain FUR4, active compounds read low 0.952 | locus YBR171W, strain sec66, active compounds read low 0.966 | locus YBR229C, strain ROT2, active compounds read low 0.952 | locus YCL029C, strain bik1, active compounds read low 0.988 | locus YCR088W, strain abp1, active compounds read low 0.925 | locus YDL005C, strain med2, active compounds read low 0.971 | locus YDL035C, strain GPR1, active compounds read low 0.907 | locus YDL040C, strain nat1, active compounds read low 0.936 | locus YDL074C, strain BRE1, active compounds read low 0.913 | locus YDL101C, strain DUN1, active compounds read low 0.994 | locus YDL185W, strain tfp1, active compounds read low 0.973 | locus YDL192W, strain arf1, active compounds read low 0.974 | locus YDR001C, strain nth1, active compounds read low 0.972 | locus YDR101C, strain arx1, active compounds read low 0.977 | locus YDR137W, strain rgp1, active compounds read low 0.976 | locus YDR159W, strain sac3, active compounds read low 0.928 | locus YDR162C, strain NBP2, active compounds read low 0.949 | locus YDR195W, strain ref2 0.951 | locus YDR335W, strain msn5, active compounds read low 0.934 | locus YDR502C, strain sam2, active compounds read low 0.926 | locus YEL037C, strain rad23, active compounds read low 0.937 | locus YEL061C, strain CIN8, active compounds read low 0.98 | locus YER015W, strain faa2, active compounds read low 0.993 | locus YER110C, active compounds read low 0.983 | locus YER111C, strain swi4, active compounds read low 0.979 | locus YER155C, strain BEM2, active compounds read low 0.963 | locus YGL078C, strain dbp3, active compounds read low 0.976 | locus YGL167C, strain pmr1, active compounds read low 0.974 | locus YGL227W, strain vid30, active compounds read low 0.96 | locus YGR135W, strain pre9, active compounds read low 0.945 | locus YGR229C, strain SMI1, active compounds read low 0.923 | locus YHR030C, strain SLT2, active compounds read low 0.959 and 1.04 | locus YHR079C, strain IRE1 (second series), active compounds read low 0.988 | locus YHR079C, strain IRE1, active compounds read low 1.04 | locus YHR094C, strain hxt1, active compounds read low 0.978 | locus YHR129C, strain ARP1, active compounds read low 0.961 | locus YHR200W, strain rpn10, active compounds read low 0.974 | locus YIL073C, strain SPO22, active compounds read low 0.713 | locus YIL125W, strain kgd1, active compounds read low 0.982 | locus YIR030C, strain dcg1, active compounds read low 0.988 | locus YJL092W, strain hpr5, active compounds read low 0.923 | locus YJL095W, strain BCK1, active compounds read low 0.961 and 1.01 | locus YJL115W, strain asf1, active compounds read low 0.932 | locus YJL129C, strain trk1, active compounds read low 0.94 | locus YJL134W, strain LCB3, active compounds read low 0.994 | locus YJL154C, strain vps35, active compounds read low 0.964 | locus YJL168C, strain set2, active compounds read low 0.986 | locus YJL187C, strain SWE1 (second series), active compounds read low 0.96
active: locus YAL021C, strain ccr4, active compounds read low 0.86 | locus YAL026C, strain drs2, active compounds read low 0.802 | locus YAL030W, strain snc1, active compounds read low 0.885 | locus YBL061C, strain skt5, active compounds read low 0.899 | locus YBR009C, strain hhf1, active compounds read low 0.671 | locus YBR023C, strain chs3, active compounds read low 0.832 | locus YBR231C, strain swc5, active compounds read low 0.562 | locus YBR279W, strain paf1, active compounds read low 0.63 | locus YCL011C, strain gbp2, active compounds read low 0.833 | locus YCL016C, strain dcc1, active compounds read low 0.567 | locus YCL061C, strain MRC1, active compounds read low 0.901 | locus YCL069W, strain vba3, active compounds read low 0.757 | locus YDL134C, strain PPH21, active compounds read low 0.823 | locus YDR069C, strain doa4, active compounds read low 0.885 | locus YDR297W, strain sur2, active compounds read low 0.856 | locus YDR318W, strain mcm21, active compounds read low 0.809 | locus YDR334W, strain swr1, active compounds read low 0.664 | locus YDR388W, active compounds read low 0.919 | locus YDR392W, strain spt3, active compounds read low 0.265 | locus YEL003W, strain gim4, active compounds read low 0.624 | locus YEL061C, strain CIN8 (second series), active compounds read low 0.787 | locus YER016W, strain bim1, active compounds read low 0.672 | locus YER155C, strain BEM2 (second series), active compounds read low 0.368 | locus YER167W, strain BCK2, active compounds read low 0.86 | locus YFR010W, strain ubp6, active compounds read low 0.863 | locus YGL086W, strain mad1, active compounds read low 0.872 | locus YGL173C, strain kem1, active compounds read low 0.715 | locus YGL240W, strain doc1, active compounds read low 0.684 | locus YGL248W, strain PDE1, active compounds read low 0.678 | locus YGL253W, strain hxk2, active compounds read low 0.523 | locus YGR078C, strain PAC10, active compounds read low 0.527 | locus YGR252W, strain gcn5, active compounds read low 0.706 | locus YHR013C, strain ard1, active compounds read low 0.506 | locus YHR027C, strain rpn1, active compounds read low 0.872 | locus YHR142W, strain chs7, active compounds read low 0.705 | locus YIL066C, strain RNR3, active compounds read low 0.74 | locus YJL095W, strain BCK1 (second series), active compounds read low 0.714 | locus YJL164C, strain tpk1, active compounds read low 0.69 | locus YJL166W, strain qcr8, active compounds read low 0.539 | locus YJL187C, strain SWE1, active compounds read low 0.755

Reference: PubChem BioAssay AID1159580 (chemical genetic matrix, 2015)
